Source: PubChem BioAssay (Tox21)
Values without a mark were called inactive. Results filed as inconclusive are left out. A call without a number means that no potency is given here. Activity calls are given as the source filed them. Unless noted, the call rests on the fitted dose curve; in most records, active means well fitted curve in the direction sought with a large enough effect in the repeat runs; inconclusive means weak or mixed curves; inactive means no such curve, though single readings can be large; an effect the other way counts as inactive or inconclusive.

How the values were obtained:
[1] = qHTS assay to identify small molecule HDAC inhibitors (AID 1259364);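 further: wild-type HCT-116 cells with endogenous class I/II HDAC activity; top concentration of the series differs between compounds; nearly all actives have a fitted effect of over 45% in size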
In short: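 Relative class I and II HDAC activity is taken from the luminogenic signal in HCT-116 cells, with compound exposure 2 hr and reagent development 30 min at room temperature.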

[2] = qHTS assay to identify small molecule HDAC inhibitors - cell viability counter screen (AID 1259365); further: series mostly up to about 92 µM; nearly all actives have a fitted effect of over 50% in size
In short: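 Following a 2hr exposure of overnight-plated wild-type HCT-116 cells to DMSO-delivered compounds, CellTiter-Glo was added and luminescence recorded after 30min at room temperature.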

[3] = qHTS assay to identify small molecule agonists of the sonic hedgehog signaling (Shh) pathway - cell viability counter screen (AID 1259366); further: nearly all actives have a fitted effect of over 50% in size; further: potency means the concentration at half of the fitted maximal effect
In short: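 After a 4hr attachment at 37C, NIH/3T3 cells bearing an integrated Gli1-driven luciferase reporter were dosed with compounds. Treatment lasted 24hr, with the final hour including CellTiter-Fluor for a fluorescence viability measurement.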

[4] = qHTS assay to identify small molecule antagonists of the sonic hedgehog signaling (Shh) pathway - cell viability counter screen (AID 1259367); further: nearly all actives have a fitted effect of over 55% in size; further: potency means the concentration at half of the fitted maximal effect
In short: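 Using CellTiter-Fluor, viability of Gli1-Luc reporter 3T3 cells is read by fluorescence in the wells used for the Shh luciferase assay. Treatment lasts 23 hr with conditioned medium, then reagent 1 hr at 37C.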

[5] = qHTS assay to identify small molecule agonists of the sonic hedgehog signaling (Shh) pathway (AID 1259368; calls by dose curve; further: nearly all actives have a fitted effect of over 15% in size; further: potency means the concentration at half of the fitted maximal effect;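 on activity change: NIH/3T3-derived 3T3Gli1-Luc cells carrying a stable Gli1-driven firefly luciferase reporter; series mostly up to about 92 µM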)
In short: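 Mouse fibroblast (NIH/3T3) reporter cells with stably integrated Gli1-Luc were treated 24 hr with compound; firefly luciferase luminescence served as the read-out.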

[6] = target: Estrogen receptor beta (Homo sapiens) (UniProt Q92731); experiment: qHTS assay to identify small molecule agonists of the estrogen receptor beta (ER-beta) signaling pathway (AID 1259377; active means well fitted activation curve with a large enough effect in the signal ratio in the repeat runs, not every such curve was filed as active; the % refers to the signal ratio; further: potency means the concentration at half of the fitted maximal effect)
Chain of Estrogen receptor beta (Homo sapiens) (Q92731 whole entry, looked up): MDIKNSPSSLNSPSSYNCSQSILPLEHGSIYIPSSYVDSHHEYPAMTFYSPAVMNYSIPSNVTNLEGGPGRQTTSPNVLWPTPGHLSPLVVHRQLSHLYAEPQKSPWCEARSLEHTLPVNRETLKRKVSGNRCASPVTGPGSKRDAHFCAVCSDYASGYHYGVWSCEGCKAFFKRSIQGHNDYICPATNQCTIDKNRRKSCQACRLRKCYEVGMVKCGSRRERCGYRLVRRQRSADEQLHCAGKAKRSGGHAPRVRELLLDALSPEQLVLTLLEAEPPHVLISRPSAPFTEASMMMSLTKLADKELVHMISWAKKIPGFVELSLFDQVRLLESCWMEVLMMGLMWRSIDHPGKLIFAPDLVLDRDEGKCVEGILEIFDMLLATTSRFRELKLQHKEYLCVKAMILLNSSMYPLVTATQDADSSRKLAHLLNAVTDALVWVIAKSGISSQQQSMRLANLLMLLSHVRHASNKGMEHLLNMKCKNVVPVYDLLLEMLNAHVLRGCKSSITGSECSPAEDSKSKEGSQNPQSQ
In short: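 In HEK293T cells bearing a UAS-beta-lactamase reporter under ER-beta control, DMSO-delivered compounds were incubated for 16 hr at 37C. Activity was detected as fluorescence 2 hours after LiveBLAzer B/G FRET substrate addition.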

[7] = qHTS assay to identify small molecule antagonists of the sonic hedgehog signaling (Shh) pathway (AID 1259369; calls by dose curve; further: nearly all actives have a fitted effect of over 45% in size; further: potency means the concentration at half of the fitted maximal effect)
In short: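 Conditioned medium drives Shh signalling in 3T3Gli1-Luc cells; compounds in DMSO co-applied, 24hr at 37 C, then luciferase luminescence.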

SMILES	Potency [1]	Potency [2]	Potency [3]	Potency [4]	Potency [5]	Potency [6]	Potency [7]	activity change, negative = inhibition [1]	activity change [5]
CC(C)(C)c1cc(/C=C2\SC(=N)NC2=O)cc(C(C)(C)C)c1O	inactive	inactive	inactive	inactive	inactive	inactive	–	–	–
CC(C)c1cccc(C(C)C)c1N1C(=O)c2ccc(O)cc2C1=O	inactive	inactive	–	inactive	inactive	–	13.7 µM (active)	–	–
CCCCCCC(C)Nc1ccc(Nc2ccccc2)cc1 (stereo not drawn)	inactive	inactive	–	–	inactive	inactive	27.3 µM (active)	–	–
[O]=[Zr]	inactive	inactive	–	inactive	inactive	–	inactive	–	–
CCN(CC)c1ccc(N)cc1	inactive	inactive	35.3 µM (active)	–	inactive	–	4.99 µM (active)	–	–
CC1=C(/C=C/C(C)=C/C=C/C(C)=C\C=O)C(C)(C)CCC1	inactive	inactive	–	–	inactive	inactive	25.8 µM (active)	–	–
O=C(O)CCCCCCC(=O)O	inactive	inactive	inactive	–	inactive	inactive	inactive	–	–
C=CCCCCCCC=C	inactive	inactive	–	–	inactive	–	30.7 µM (active)	–	–
S=C(SSSSSSC(=S)N1CCCCC1)N1CCCCC1	–	–	5.35 µM (active)	7.56 µM (active)	–	–	–	-8.72% [at 19 µM]	-10.5% [at 18.9 µM, active compounds read high]
Cc1cccc(C)c1NC(=O)CN1CCN(CCCC(c2ccc(F)cc2)c2ccc(F)cc2)CC1	inactive	inactive	–	–	inactive	inactive	–	–	–
Cc1c(C)n(Cc2ccccc2)c2ccc(C(=O)OCCN(C)C)cc12	–	inactive	–	inactive	inactive	inactive	6.68 µM (active)	–	–
CCNc1nc(NC(C)CC)nc(OC)n1 (stereo not drawn)	inactive	inactive	inactive	–	inactive	–	30.6 µM (active)	–	–
CCCCCCC(C)OC(=O)COc1nc(F)c(Cl)c(N)c1Cl (stereo not drawn)	inactive	–	inactive	inactive	inactive	–	inactive	–	–
CC1CCCNC1 (stereo not drawn)	inactive	inactive	–	–	inactive	inactive	26.7 µM (active)	–	–
O=C1NCN(c2ccccc2)C12CCN(CCCC(c1ccc(F)cc1)c1ccc(F)cc1)CC2	inactive	inactive	–	–	inactive	inactive	–	–	–
CC(=O)OC(OC(C)=O)c1ccc([N+](=O)[O-])o1	inactive	–	22.1 µM (active)	24.8 µM (active)	–	–	8.78 µM (active)	–	–
Oc1ccc(-c2ccc(O)cc2)cc1	–	inactive	–	–	inactive	2.75 µM (active)	6.15 µM (active)	–	–
CCCCCCOc1cc(C)c(O)c(C)c1C	inactive	–	–	–	inactive	–	61.9 µM (active)	–	–
CCCCCCCCCC(=O)N(C)C	–	inactive	inactive	–	inactive	inactive	–	–	–
COC(=O)NCCC[Si](OC)(OC)OC	inactive	inactive	inactive	–	inactive	inactive	inactive	–	–
C=CC(=C)CCC=C(C)C	inactive	inactive	–	inactive	inactive	inactive	inactive	–	–
O=C(O)CC(=O)O	inactive	inactive	inactive	–	inactive	inactive	–	–	–
CN1[C@@H]2CC[C@@H]1CC(OC(=O)C(CO)c1ccccc1)C2 (stereo partly drawn)	inactive	inactive	inactive	inactive	–	–	inactive	–	–
C=CC(=O)OCCOCC(CC)(COCCOC(=O)C=C)COCCOC(=O)C=C	inactive	–	5.67 µM (active)	–	16 µM (active)	–	5.67 µM (active)	–	–
COC(=O)[C@]1(C)CCC[C@@]2(C)[C@H]1CC=C1C=C(C(C)C)CC[C@@H]12	inactive	inactive	inactive	–	inactive	inactive	inactive	–	–
Nc1cc(Cl)c([N+](=O)[O-])cc1O	inactive	inactive	–	–	inactive	–	–	–	–
